From PubChem BioAssay AID1851 (National Center for Advancing Translational Sciences (NCATS), 2009)
Among all 16,000 compounds or so, about 5,100 (32%) were called active. Another 25% or so got no clear call; they are omitted. Some of the results follow. Unmarked numbers belong to inactive results. Calls follow the shape of the dose curve; as a rule, active = well fitted curve in the direction sought with a large enough effect; inconclusive = small, poorly fitted or top-dose-only effect, or effect the other way; inactive = no such curve, though single readings can be large or run the other way.

molecular target: Cytochrome P450 3A4 (Homo sapiens) (UniProt P08684); experiment: Cytochrome panel assay with activity outcomes; settings: recombinant CYP, pro-luciferin dealkylation, luminescence, p450-cyp3a4; series mostly up to 57.1 µM; activity, negative = inhibition: at the top concentration
Sequence (P08684 whole entry, looked up): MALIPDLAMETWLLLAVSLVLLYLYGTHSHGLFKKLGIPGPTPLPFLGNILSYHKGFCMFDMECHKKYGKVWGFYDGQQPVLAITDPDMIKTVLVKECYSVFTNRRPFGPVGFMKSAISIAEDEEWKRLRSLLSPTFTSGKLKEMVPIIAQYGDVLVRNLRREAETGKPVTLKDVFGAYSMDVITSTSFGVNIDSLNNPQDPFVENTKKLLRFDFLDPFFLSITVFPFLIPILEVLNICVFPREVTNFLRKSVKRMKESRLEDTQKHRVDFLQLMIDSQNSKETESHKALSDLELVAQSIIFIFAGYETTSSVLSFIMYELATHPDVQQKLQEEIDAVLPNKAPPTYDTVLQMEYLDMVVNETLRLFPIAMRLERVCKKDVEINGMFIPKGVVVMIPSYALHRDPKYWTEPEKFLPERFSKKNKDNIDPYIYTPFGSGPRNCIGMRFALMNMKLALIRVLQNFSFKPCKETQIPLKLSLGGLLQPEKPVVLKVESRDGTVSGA
% is scaled to controls: 0 for no effect and ±100 for the full control effect.

SMILES | activity, negative = inhibition | AC50
CN(C)C(=C(C#N)C#N)N1CCN(c2ccc(Cl)c(Cl)c2)CC1 |  | 8.91 µM (active)
Cc1ccc(N(CCC#N)C(=O)CSc2ccc3c(c2)OCCO3)cc1 |  | 15.8 µM (active)
O=C(NC1CCCc2ccccc21)C1CCN(S(=O)(=O)N2CCCCCC2)CC1 (configuration not stated) |  | 7.94 µM (active)
Cc1cc([N+](=O)[O-])c(C)c(Br)c1C | -7.05% [at 11.4 µM] | 
O=C(c1ccc(Cl)cc1)N1CCCC(c2ccccc2)=N1 | 13% [at 2.29 µM] | 
COc1ccc(-c2nc3cnc(Nc4ccccc4)nc3n(CCC#N)c2=O)cc1 | -23.2% | 
COc1ccc(CNc2ccnc(-c3cccnc3)n2)c(OC)c1 |  | 0.631 µM (active)
CC(C)OC(=O)CSc1nc(-c2ccc(F)cc2)nc2ccc(F)cc12 | -10.7% | 
COC(Cn1c(C)c(C(C)=O)c(C(C)=O)c1C)OC | -5.99% | 
COc1ccc(/C=N/NC(=O)c2ccn[nH]2)cc1COc1ccc(Cl)cc1 | -16.8% [at 2.29 µM] | 
N#CC(C#N)=CNCCN1CCN(C=C(C#N)C#N)CC1 | -20.1% [at 11.4 µM] | 
Cc1ccc(/C=C/C(=O)c2nc3ccccc3[nH]2)cc1 | -18.1% [at 2.29 µM] | 
Cc1ccc(NC(=O)Nc2ncccc2C)cc1 | -13.7% [at 2.29 µM] | 
Cc1cccc(NC(=S)NNC(=O)CCn2cc(C)cn2)c1 | 17% | 
CC(C)C(=O)Nc1ccc(C(=O)NNC(=O)CCCOc2ccc(Cl)cc2Cl)cc1 | -17.2% | 
CCOc1nnc(C)c2c(C)n(-c3ccc(Cl)cc3)nc12 | -23.4% | 
O=C(O)CCCc1ccc2ccc3ccccc3c2c1 | -10% [at 11.4 µM] | 
CC1=NN(c2ccc(F)cc2)C(=O)C1C(c1cccc(O)c1)c1c(C)[nH]n(-c2ccc(F)cc2)c1=O (configuration not stated) | 2.16% [at 2.29 µM] | 
COc1ccc2[nH]cc(CCNc3nc(-c4cccnc4)nc4ccccc34)c2c1 |  | 1.58 µM (active)
COCCn1c(=O)cnc2cnc(Nc3ccccc3)nc21 | -22.2% | 
Cc1noc(C)c1-c1cncnc1NC1CC1 |  | 7.94 µM (active)
CCNC(=S)N1CCC(NC(=O)C2CCCCC2)CC1 |  | 14.1 µM (active)
CCCCN1C(=O)C(NC(=O)c2cccnc2)(C(F)(F)F)C2=C1CC(C)(C)CC2=O (configuration not stated) |  | 7.94 µM (active)
Cn1cccc1C(=O)N1CCC[C@@]2(CCN(c3ccccc3)C2)C1 |  | 10 µM (active)
COc1ccc(-c2nc(NC(=O)c3ccccc3)sc2-c2ccc([N+](=O)[O-])cc2)cc1 | 12.5% [at 2.29 µM] | 

SMILES | activity, negative = inhibition | AC50
COc1ccc(NC(=O)N2CC[C@@]3(CCCN(C(=O)c4cc(C(F)(F)F)cc(C(F)(F)F)c4)C3)C2)cc1 |  | 20 µM (active)
CC(C)CNCC(=O)N1c2ccccc2Sc2ccccc21 |  | 11.2 µM (active)
C[C@H](c1ccccc1)N1C(=O)[C@H]2[C@@H]3[C@H](O)[C@H](O)CC(=O)[C@H]3CC[C@H]2C1=O | -18.1% [at 11.4 µM] | 
COCC(=O)N1CCC2(CC1)CCN(c1cccc(-c3ccccc3)c1)CC2 | -2.88% | 
CCN(CC)N=Nc1[nH]nc2nc(C)cc(C)c12 | -15.1% [at 11.4 µM] | 
COc1ccccc1-c1cncnc1Nc1ccc(F)cc1 |  | 0.158 µM (active)
COc1cccc(Nc2ncc3nc(-c4ccc(F)cc4)c(=O)n(C)c3n2)c1 | -16.2% | 
CCNc1ncc2nc(CCc3ccccc3)c(=O)n(-c3ccccc3)c2n1 |  | 5.01 µM (active)
COc1ccccc1-c1nccc(NCc2cccc(C)c2)n1 |  | 6.31 µM (active)
CN(C)c1ncc2nc(-c3ccccc3)c(=O)n(C3CC3)c2n1 | -24.9% | 
COC(=O)[C@H]1C[C@@H]1[C@H](NC(=O)c1cccnc1)c1ccccc1 |  | 5.01 µM (active)
Cc1ccccc1C(=O)NNC(=O)c1ccc(F)cc1 | -5.86% | 
CC1(C)CC(=O)C(C(c2cccc(O)c2O)C2C(=O)CC(C)(C)CC2=O)C(=O)C1 | -5.88% [at 11.4 µM] | 
COC(=O)c1ccc(C(=O)OC)c(NC(=O)CSCc2ccc(Br)cc2)c1 |  | 12.6 µM (active)
CCOC(=O)c1nc(N)sc1C(=O)OCC |  | inactive
FC(F)(F)c1ccccc1-c1ccc2ncnc(NC3CCNCC3)c2c1 | -26.8% | 
Cc1ccccc1NC(=O)Cn1cnc2c1c(=O)n(C)c(=O)n2C | -10.9% | 
Cc1ccccc1-c1cncnc1Nc1ccc(F)cc1 |  | 0.2 µM (active)
COc1ccc(NC(=O)COc2ccc(CNCCCN3CCOCC3)cc2OC)cc1 | -19.4% | 
CCCCN1C2=NCCCN2c2ccccc21 | 7.3% [at 11.4 µM] | 
O=C(CCN1C(=O)c2ccccc2C1=O)NC(=S)Nc1cccc(Cl)c1 |  | 15.8 µM (active)
CCn1c(SCC(=O)NC2CCCCC2)nc2c(c1=O)SC(C)C2 (configuration not stated) |  | 15.8 µM (active)
COC(=O)C[C@@H]1O[C@H]1[C@H](C)[C@@H](OC)C(C)C |  | 3.98 µM (active)
O=C(Nc1cccc(Cl)c1Cl)c1snnc1-c1ccccc1 | 13.9% | 
COc1ccc(C(=O)N/N=C2/C(=O)c3c(C)cc(C)cc3CC2(C)C)cc1 |  | 3.16 µM (active)

SMILES | activity, negative = inhibition | AC50
CCN(CC)C(=O)CSc1nnc(-c2ccncc2)n1N | -8% | 
CCO[P@]1(=O)OC[C@@H]2O[C@H](n3cnc4c(N)ncnc43)[C@H](O)[C@@H]2O1 | 7.34% [at 11.4 µM] | 
Cc1ccc(S(=O)(=O)NCC(=O)N(CC(=O)NCc2ccco2)Cc2cccs2)cc1 |  | 4.47 µM (active)
CCOc1ccc2nc(NC(=O)c3ccc(S(=O)(=O)N4CCOCC4)cc3)sc2c1 | -15% | 
O=C(NC1CCCC1)C(c1ccsc1)N(Cc1ccccc1)C(=O)Cc1cccs1 (configuration not stated) |  | 2 µM (active)
O=C(CSc1nc2nc(-c3cccs3)cc(C(F)(F)F)c2c(=O)[nH]1)NCc1ccco1 |  | 14.1 µM (active)
COC(=O)c1cc(OC)c(OC)cc1NC(=O)CSc1ccc(C)cc1 |  | 1.58 µM (active)
C=C(C)COc1ccc(-c2n[nH]c(C)c2-c2ccc(OC)cc2)c(O)c1 |  | 10 µM (active)
N#C/C(=C\c1ccc(O)c(O)c1)C(=O)NCc1ccccc1 |  | 15.8 µM (active)
COC(=O)C/C=C\[C@@H](C)[C@@H](/C=N\O[C@@H](C)c1cn([C@H]2COC[C@H]2O)nn1)NS(=O)(=O)c1ccc(C)cc1 |  | 3.98 µM (active)
FC(F)(F)c1ccccc1-c1nc(NCc2cccs2)c2ccccc2n1 |  | 3.98 µM (active)
COc1ccc(S(=O)(=O)n2ccc(-c3cnc(-c4ccccc4)s3)n2)cc1 |  | 3.98 µM (active)
Nc1cc(Cl)ccc1Oc1ccc(Cl)cc1 | 13.4% | 
CC1=NN(c2ccc(C)cc2C)C(=O)C1C(c1ccccc1)C1C(=O)N(c2ccc(C)cc2C)N=C1C (configuration not stated) |  | 11.2 µM (active)
CO[C@@H]1COC(=O)[C@H]2CCCN2C(=O)[C@@H](C)COC(=O)CCC[C@H]1C | -20.2% [at 11.4 µM] | 
Cc1ccc(-n2cnc(=O)c3cccnc32)cc1 | -3.53% [at 2.29 µM] | 
COc1ccc(-c2nn3cnnc3s2)cc1OC |  | 14.1 µM (active)
N#Cc1c(-c2ccccc2)no[n+]1[O-] |  | 12.6 µM (active)
CC(=O)OC[C@@H]1O[C@H](C/C=N\O[C@@H](C)c2cc(-c3c(C)cc(C)cc3C)no2)C=C[C@@H]1OC(C)=O |  | 3.16 µM (active)
O=c1[nH][nH]c(=S)c(=O)[nH]1 | -14.1% [at 11.4 µM] | 
CCCCSc1nnc(-c2ccc(C)cc2)n1C | 9.47% | 
CCOC(=O)CCN1C(=O)[C@H]2[C@H]3[C@H](O)[C@H](O)C/C(=N/OC/C=C(\C)CCC=C(C)C)[C@H]3CC[C@@H]2C1=O | -16.7% [at 11.4 µM] | 
CCS(=O)(=O)N1CCC(C(=O)NCc2ccco2)CC1 |  | inactive
Cc1cc(NC(=O)COC(=O)c2ccc(S(=O)(=O)N3CCCc4ccccc43)cc2)no1 |  | 0.891 µM (active)
CCCCc1cc(=O)oc2cc(OCC(=O)N(CC)CC)ccc12 | -26.8% | 

SMILES | activity, negative = inhibition | AC50
S=C(NCCSCc1c(Cl)cccc1Cl)Nc1ccccc1 |  | 7.08 µM (active)
COc1cc(NC(=O)C2CCN(S(=O)(=O)c3cccc4nonc34)CC2)cc(OC)c1 |  | 3.16 µM (active)
CCc1cccc2c(C=C(C#N)C#N)cn(CC(=O)N3CCCC3)c12 | -15.2% | 
Nc1[nH]c(=O)nc2c1ncn2[C@H]1O[C@@H](CO)[C@@H](O)[C@@H]1O | -8.49% [at 11.4 µM] | 
CCC(NC(=O)C1(C)CC1(Br)Br)c1ccc(C)cc1 (configuration not stated) |  | 3.98 µM (active)
CCOC(=O)C(C)Sc1nnc(CNC(=O)c2ccc(OC)cc2)n1C1CCCCC1 (configuration not stated) |  | 0.891 µM (active)
COc1cc(CN2CCCCC2)cc2cc(C(=O)O)c(=O)oc12 | -36.8% [at 11.4 µM] | 
CN1CCN(c2ncnc3ccc(-c4ccccc4Cl)cc23)CC1 |  | 5.01 µM (active)
Cc1ccc(NC(=O)CC2CS(=O)(=O)CC2CC(=O)Nc2ccc(C)c(C)c2)cc1C (configuration not stated) |  | 3.98 µM (active)
CC(=O)OC[C@@H]1O[C@H](C/C=N\OC[C@@H](O)[C@H]2O[C@H]3OC(C)(C)O[C@H]3[C@@H]2O)C=C[C@@H]1OC(C)=O | -11.1% [at 11.4 µM] | 
COC(=O)[C@@H]1O[C@@H](c2c(OC)c(OC)c(C)c(OC)c2OC)[C@H](C)[C@@H](O)[C@@H]1C | -7.25% [at 11.4 µM] | 
CCOC(=O)C(CC)(CC)C(=O)/C=C/c1ccc(Br)cc1 | -13.8% | 
O=c1c(-c2ccccc2)nc2cnc(N3CCOCC3)nc2n1C1CC1 | 7.55% | 
CCCCc1n[nH]c2c1/C(=N/O)CC(c1ccccc1)C2 (configuration not stated) |  | 12.6 µM (active)
COc1ccccc1-n1c(SCC(=O)N2CCCC2)nc2cccnc21 |  | 15.8 µM (active)
CNC(=O)[C@@H]1O[C@@H](n2cnc3c(N)ncnc32)[C@@H](O)[C@H]1O | 1.94% | 
CCN(CC)c1ccc(N2C(=O)/C(=C/c3cccnc3)SC2=S)cc1 |  | 5.62 µM (active)
O=C(COc1ccc(/C=N/NC(=O)c2ccccc2)cc1)Nc1ccc([N+](=O)[O-])cc1 | 10.2% | 
CCN(CC)c1nc2ccccc2[nH]1 | -13.8% | 
C[C@H]1CN(CCO)CCN1c1ccccc1 | 14.2% [at 11.4 µM] | 
N#Cc1ccc(CN2CCC3(CC2)CCN(C(=O)c2cc(C(F)(F)F)cc(C(F)(F)F)c2)CC3)cc1 | -6.44% | 
O=C1CC2(CCCC2)CC(=O)N1CCCCNC[C@H]1COc2ccccc2O1 |  | 0.631 µM (active)
